Holding throughout (details): mRNA level, 48 h; actives raise or lower the signal
Read-out in assay [1]: Lipoprotein lipase (LPL), LPL (gene 4023)
The assay can be described thus: LTEA_HepaRG_LPL: Life Technologies and Expression Analysis (LTEA) Assay for Lipoprotein lipase (LPL) using HepaRG (AID 2283515). The method, boiled down: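 Differentiated HepaRG cells, plated 48 h, then exposed 48 h in serum-free induction medium to 8 concentrations (top 100 uM, half-log steps) in 0.5% DMSO, duplicate. LPL mRNA measured by qRT-PCR, normalized to ACTB, GAPDH and POLR2A.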

Read-out in assay [2]: MicroRNA 122 (MIR122), gene 406906
The assay is described as follows: LTEA_HepaRG_MIR122: Life Technologies and Expression Analysis (LTEA) Assay for MicroRNA 122 (MIR122) using HepaRG (AID 2283516). Also: the transcript read is the microRNA miR-122. In a few lines:
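Differentiated human HepaRG cells in serum-free induction medium exposed 48 h to 8 half-log concentrations from 100 uM in 0.5% DMSO, duplicate. MIR122 quantified by Fluidigm TaqMan qRT-PCR, normalised to ACTB, GAPDH, POLR2A; fold change fitted bidirectionally versus DMSO.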

Read-out in assay [3]: matrix metalloproteinase-10 (MMP10), MMP10 (gene 4319)
The assay is described as follows: LTEA_HepaRG_MMP10: Life Technologies and Expression Analysis (LTEA) Assay for matrix metalloproteinase-10 (MMP10) using HepaRG (AID 2283517). The method, boiled down: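 Differentiated HepaRG cells in serum-free induction medium exposed 48 h in duplicate to 8-point half-log series up to 100 uM in 0.5% DMSO. mRNA quantified by qRT-PCR, normalised to ACTB, GAPDH, POLR2A; bidirectional fit versus DMSO.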

Read-out in the next assay: MYC, MYC (gene 4609)
The assay can be described thus: LTEA_HepaRG_MYC: Life Technologies and Expression Analysis (LTEA) Assay for MYC using HepaRG (AID 2283518). The method, boiled down:
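Differentiated human HepaRG cells, plated 48 h then switched to serum-free induction medium, were exposed in duplicate for 48 h to 8-point half-log series up to 100 uM in 0.5% DMSO. MYC mRNA measured by qRT-PCR, normalized to ACTB/GAPDH/POLR2A.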

Read-out in assay [4]: matrix metalloproteinase-3 (MMP3), MMP3 (gene 4314)
The assay can be described thus: LTEA_HepaRG_MMP3: Life Technologies and Expression Analysis (LTEA) Assay for matrix metalloproteinase-3 (MMP3) using HepaRG (AID 2283519). The method, boiled down:
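HepaRG cells (~100,000/well) in serum-free induction medium were dosed in duplicate for 48 h with an 8-point half-log series from 100 uM, 0.5% DMSO. MMP3 mRNA was quantified by Fluidigm TaqMan qRT-PCR, normalized to three housekeeping genes.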

Read-out in assay [5]: Paternally Expressed 10 (PEG10), PEG10 (gene 23089)
The assay is described as follows: LTEA_HepaRG_PEG10: Life Technologies and Expression Analysis (LTEA) Assay for Paternally Expressed 10 (PEG10) using HepaRG (AID 2283520). In a few lines:
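Differentiated HepaRG cells exposed 48 h in serum-free induction medium to eight half-log concentrations topping at 100 uM, 0.5% DMSO, in duplicate. PEG10 mRNA quantified by TaqMan qRT-PCR, normalized to ACTB, GAPDH and POLR2A; bidirectional fit versus DMSO.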

Read-out in assay [6]: Nuclear factor NF-kappa-B p105 subunit (Homo sapiens) (UniProt P19838)
The assay is described as follows: LTEA_HepaRG_NFKB1: Life Technologies and Expression Analysis (LTEA) Assay for Nuclear Factor Kappa B Subunit 1 (NFKB1) using HepaRG (AID 2283521).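 Also: TaqMan qRT-PCR transcript normalised to ACTB GAPDH and POLR2A housekeeping genes.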 The method, boiled down:
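Differentiated human HepaRG cells in serum-free induction medium with 0.5% DMSO were exposed for 48 h to eight half-log concentrations, top 100 uM, in duplicate. NFKB1 mRNA measured by Fluidigm TaqMan qRT-PCR, normalised to ACTB, GAPDH and POLR2A; bidirectional fit versus DMSO.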

Read-out in assay [7]: Protein phosphatase 2A (PPP2R4), PTPA (gene 5524)
The assay is described as follows: LTEA_HepaRG_PPP2R4: Life Technologies and Expression Analysis (LTEA) Assay for Protein phosphatase 2A (PPP2R4) using HepaRG (AID 2283522). In a few lines:
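Differentiated human HepaRG cells in serum-free induction medium were exposed 48 h to 8 concentrations (top 100 µM, half-log steps, duplicate) in 0.5% DMSO. PPP2R4 mRNA was measured by TaqMan qRT-PCR, normalised to ACTB, GAPDH and POLR2A, and fitted bidirectionally versus DMSO.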

Read-out in assay [8]: Phosphatase and tensin (PTEN), PTEN (gene 5728)
The assay can be described thus: LTEA_HepaRG_PTEN: Life Technologies and Expression Analysis (LTEA) Assay for Phosphatase and tensin (PTEN) using HepaRG (AID 2283523). The method, boiled down:
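HepaRG cells, 48 h after plating, exposed in duplicate for 48 h in serum-free induction medium to 8 half-log concentrations up to 100 uM (0.5% DMSO). PTEN mRNA by qRT-PCR, normalized to ACTB, GAPDH, POLR2A; bidirectional fit versus DMSO.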

Read-out in assay [9]: solute carrier (SLC22A1), SLC22A1 (gene 6580)
The assay can be described thus: LTEA_HepaRG_SLC22A1: Life Technologies and Expression Analysis (LTEA) Assay for solute carrier (SLC22A1) using HepaRG (AID 2283524). In a few lines:
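Differentiated human HepaRG cells in serum-free induction medium, exposed 48 h in duplicate to 8-point half-log series from 100 µM top in 0.5% DMSO. SLC22A1 mRNA by TaqMan qRT-PCR normalized to ACTB, GAPDH, POLR2A; bidirectional fit versus DMSO.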

Read-out in assay [10]: Pyruvate Dehydrogenase Kinase 4 (PDK4), PDK4 (gene 5166)
The assay is described as follows: LTEA_HepaRG_PDK4: Life Technologies and Expression Analysis (LTEA) Assay for Pyruvate Dehydrogenase Kinase 4 (PDK4) using HepaRG (AID 2283525). In a few lines: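 HepaRG cells plated 48 h, then switched to serum-free induction medium and exposed in duplicate for 48 h to 8 half-log concentrations from 100 uM in 0.5% DMSO. PDK4 mRNA measured by qRT-PCR, normalized to ACTB, GAPDH and POLR2A; bidirectional fit versus DMSO.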

Read-out in assay [11]: NAD(P)H dehydrogenase [quinone] 1 (NQO1), NQO1 (gene 1728)
The assay is described as follows: LTEA_HepaRG_NQO1: Life Technologies and Expression Analysis (LTEA) Assay for NAD(P)H dehydrogenase [quinone] 1 (NQO1) using HepaRG (AID 2283526). The method, boiled down:
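Differentiated human HepaRG cells in serum-free induction medium, dosed in duplicate for 48 h at 8 half-log concentrations up to 100 uM in 0.5% DMSO. NQO1 mRNA by qRT-PCR normalized to ACTB, GAPDH, POLR2A; bidirectional fit versus DMSO baseline.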

Read-out in assay [12]: Nuclear factor erythroid 2-related factor 2 (Homo sapiens) (UniProt Q16236)
The assay is described as follows: LTEA_HepaRG_NFE2L2: Life Technologies and Expression Analysis (LTEA) Assay for Nuclear factor erythroid 2-related factor 2 (NFE2L2) Transcription Factor using HepaRG (AID 2283527).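 As to outcome: TaqMan qRT-PCR transcript level normalised to ACTB GAPDH and POLR2A housekeeping genes.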 In a few lines:
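Differentiated human HepaRG cells, serum-free induction medium, exposed 48 h in duplicate to eight half-log concentrations up to 100 uM in 0.5% DMSO. NFE2L2 mRNA by Fluidigm TaqMan qRT-PCR, normalised to ACTB, GAPDH, POLR2A; bidirectional change versus DMSO.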

Read-out in assay [13]: succinate dehydrogenase complex iron sulfur subunit B (SDHB), SDHB (gene 6390)
The assay can be described thus: LTEA_HepaRG_SDHB: Life Technologies and Expression Analysis (LTEA) Assay for succinate dehydrogenase complex iron sulfur subunit B (SDHB) using HepaRG (AID 2283528). In a few lines: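 HepaRG cells (~100,000/well, plated 48 h) exposed in duplicate for 48 h in serum-free induction medium to 8-point half-log series from 100 uM in 0.5% DMSO; mRNA by qRT-PCR normalised to ACTB, GAPDH, POLR2A; bidirectional fit versus DMSO.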

Read-out in assay [14]: Signal transducer and activator of transcription 3 (Homo sapiens) (UniProt P40763)
The assay is described as follows: LTEA_HepaRG_STAT3: Life Technologies and Expression Analysis (LTEA) Assay for Signal transducer and activator of transcription (STAT3) using HepaRG (AID 2283529). In a few lines:
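Differentiated HepaRG cells, serum-free induction medium, dosed 48 h in duplicate, 8 half-log concentrations from 100 uM in 0.5% DMSO. STAT3 mRNA by qRT-PCR, normalised to ACTB, GAPDH, POLR2A; bidirectional fit versus DMSO.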

Read-out in assay [15]: solute carrier (SLCO1B1), SLCO1B1 (gene 10599)
The assay is described as follows: LTEA_HepaRG_SLCO1B1: Life Technologies and Expression Analysis (LTEA) Assay for solute carrier (SLCO1B1) using HepaRG (AID 2283530). In a few lines: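 Differentiated human HepaRG cells, plated 48 h, switched to serum-free induction medium and exposed in duplicate for 48 h to 8 half-log concentrations (top 100 uM) in 0.5% DMSO. SLCO1B1 mRNA by TaqMan qRT-PCR, normalized to ACTB/GAPDH/POLR2A.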

Read-out in assay [16]: sulfotransferase 2A1 (SULT2A1), SULT2A1 (gene 6822)
The assay can be described thus: LTEA_HepaRG_SULT2A1: Life Technologies and Expression Analysis (LTEA) Assay for sulfotransferase 2A1 (SULT2A1) using HepaRG (AID 2283531). The method, boiled down: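 Differentiated human HepaRG cells in serum-free induction medium were exposed for 48 h to eight half-log concentrations (top 100 uM, 0.5% DMSO). SULT2A1 mRNA was measured by qRT-PCR, normalized to ACTB, GAPDH and POLR2A, and fitted bidirectionally against DMSO.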

Read-out in assay [17]: Transforming Growth Factor (TGFA), TGFA (gene 7039)
The assay is described as follows: LTEA_HepaRG_TGFA: Life Technologies and Expression Analysis (LTEA) Assay for Transforming Growth Factor (TGFA) using HepaRG (AID 2283532). The method, boiled down:
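Differentiated HepaRG cells exposed 48 hours in serum-free induction medium, 0.5% DMSO vehicle, 8-point half-log series from 100 uM, in duplicate. TGFA mRNA by TaqMan qRT-PCR, normalised to ACTB, GAPDH, POLR2A; bidirectional fit versus DMSO.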

Read-out in assay [18]: Transforming Growth Factor (TGFB1), TGFB1 (gene 7040)
The assay can be described thus: LTEA_HepaRG_TGFB1: Life Technologies and Expression Analysis (LTEA) Assay for Transforming Growth Factor (TGFB1) Transporter using HepaRG (AID 2283533). In a few lines: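 Differentiated human HepaRG cells in serum-free induction medium were exposed in duplicate for 48 h to eight concentrations (top 100 uM, half-log steps, 0.5% DMSO). TGFB1 mRNA was quantified by qRT-PCR, normalized to ACTB, GAPDH, POLR2A, and fitted bidirectionally against DMSO.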

Read-out in the next assay: TIMP1, TIMP1 (gene 7076)
The assay is described as follows: LTEA_HepaRG_TIMP1: Life Technologies and Expression Analysis (LTEA) Assay for TIMP1 using HepaRG (AID 2283534).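 As to outcome: TaqMan qRT-PCR signal normalized to ACTB GAPDH and POLR2A housekeeping genes.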 The method, boiled down: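 Differentiated human HepaRG cells in serum-free induction medium were exposed 48 h to chemicals (8 half-log concentrations, top 100 uM, 0.5% DMSO). TIMP1 mRNA was quantified by TaqMan qRT-PCR, normalized to ACTB/GAPDH/POLR2A; bidirectional fit versus DMSO.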

Each structure is given as a SMILES string. Activity calls are given as the source filed them. The calls were made as follows: active = hit-call score of the fitted dose curve at least 0.9, where 1 is the maximum; inactive = score below 0.9.

Chain of Signal transducer and activator of transcription 3 (Homo sapiens) (P40763 whole entry, looked up): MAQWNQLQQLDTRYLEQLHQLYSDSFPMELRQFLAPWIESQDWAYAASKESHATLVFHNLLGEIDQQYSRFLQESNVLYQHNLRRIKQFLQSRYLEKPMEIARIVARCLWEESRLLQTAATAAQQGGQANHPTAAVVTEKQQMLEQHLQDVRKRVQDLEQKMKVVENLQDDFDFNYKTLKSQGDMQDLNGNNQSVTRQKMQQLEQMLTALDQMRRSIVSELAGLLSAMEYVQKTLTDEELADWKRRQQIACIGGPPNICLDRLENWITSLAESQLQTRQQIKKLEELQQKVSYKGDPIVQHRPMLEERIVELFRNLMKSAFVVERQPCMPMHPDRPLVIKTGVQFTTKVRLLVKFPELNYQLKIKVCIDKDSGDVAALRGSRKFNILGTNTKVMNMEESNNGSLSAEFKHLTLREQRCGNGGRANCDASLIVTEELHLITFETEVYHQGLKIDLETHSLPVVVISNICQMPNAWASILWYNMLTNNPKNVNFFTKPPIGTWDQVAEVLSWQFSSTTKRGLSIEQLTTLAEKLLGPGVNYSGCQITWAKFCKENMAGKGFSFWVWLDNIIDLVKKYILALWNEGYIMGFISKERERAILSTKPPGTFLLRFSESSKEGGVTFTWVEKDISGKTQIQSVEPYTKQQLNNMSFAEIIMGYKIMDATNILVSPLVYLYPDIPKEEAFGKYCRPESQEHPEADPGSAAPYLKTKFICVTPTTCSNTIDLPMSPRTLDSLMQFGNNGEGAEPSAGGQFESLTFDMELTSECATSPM
Chain of Nuclear factor erythroid 2-related factor 2 (Homo sapiens) (Q16236 whole entry, looked up): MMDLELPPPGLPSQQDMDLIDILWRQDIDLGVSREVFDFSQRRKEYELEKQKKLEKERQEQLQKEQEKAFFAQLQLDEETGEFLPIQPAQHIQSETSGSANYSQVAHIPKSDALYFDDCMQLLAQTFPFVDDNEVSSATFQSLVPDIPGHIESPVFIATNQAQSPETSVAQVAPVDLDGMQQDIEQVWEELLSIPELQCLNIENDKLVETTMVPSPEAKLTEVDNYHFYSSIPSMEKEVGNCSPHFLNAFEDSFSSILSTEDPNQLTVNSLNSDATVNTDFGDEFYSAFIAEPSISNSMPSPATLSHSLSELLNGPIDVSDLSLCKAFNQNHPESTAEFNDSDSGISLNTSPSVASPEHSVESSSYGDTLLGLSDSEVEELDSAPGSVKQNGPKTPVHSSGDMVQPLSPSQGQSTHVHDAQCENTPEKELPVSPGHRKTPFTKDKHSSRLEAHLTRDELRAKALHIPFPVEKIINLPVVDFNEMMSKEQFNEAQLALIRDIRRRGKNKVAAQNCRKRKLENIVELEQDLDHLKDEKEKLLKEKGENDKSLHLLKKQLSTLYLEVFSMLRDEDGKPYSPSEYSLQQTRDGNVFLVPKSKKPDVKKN
Chain of Nuclear factor NF-kappa-B p105 subunit (Homo sapiens) (P19838 whole entry, looked up): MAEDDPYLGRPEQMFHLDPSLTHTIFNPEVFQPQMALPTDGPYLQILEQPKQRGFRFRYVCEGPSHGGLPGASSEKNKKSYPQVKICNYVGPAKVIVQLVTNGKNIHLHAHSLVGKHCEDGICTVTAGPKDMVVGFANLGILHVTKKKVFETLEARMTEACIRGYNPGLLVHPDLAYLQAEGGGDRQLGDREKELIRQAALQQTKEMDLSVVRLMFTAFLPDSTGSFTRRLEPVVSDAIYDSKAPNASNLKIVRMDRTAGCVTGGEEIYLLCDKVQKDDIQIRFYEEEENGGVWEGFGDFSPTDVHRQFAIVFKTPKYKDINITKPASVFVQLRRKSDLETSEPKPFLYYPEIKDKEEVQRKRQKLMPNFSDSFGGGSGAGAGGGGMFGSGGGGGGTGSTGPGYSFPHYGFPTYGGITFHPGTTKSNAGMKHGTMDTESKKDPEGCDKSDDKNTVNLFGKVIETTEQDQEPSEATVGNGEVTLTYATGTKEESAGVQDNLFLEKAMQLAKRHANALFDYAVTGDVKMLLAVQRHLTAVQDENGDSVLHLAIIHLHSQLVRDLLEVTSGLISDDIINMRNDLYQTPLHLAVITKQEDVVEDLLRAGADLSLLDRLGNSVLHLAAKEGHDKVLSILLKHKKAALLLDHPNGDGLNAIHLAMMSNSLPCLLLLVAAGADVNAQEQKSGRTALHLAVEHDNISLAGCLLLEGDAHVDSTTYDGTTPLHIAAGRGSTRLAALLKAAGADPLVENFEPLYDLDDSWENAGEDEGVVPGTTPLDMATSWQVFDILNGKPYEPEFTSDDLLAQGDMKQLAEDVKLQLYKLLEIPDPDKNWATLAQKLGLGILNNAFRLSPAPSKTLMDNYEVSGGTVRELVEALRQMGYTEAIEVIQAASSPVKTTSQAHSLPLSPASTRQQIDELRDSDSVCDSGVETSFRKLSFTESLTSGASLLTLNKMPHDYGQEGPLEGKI

Regarding `CCOC(=O)CC(SP(=S)(OC)OC)C(=O)OCC` (stereo not drawn), the outcome in assay [1] is “inactive”; in [2], “inactive”; in assay [3], “inactive”; with MYC, MYC (gene 4609), “inactive”; in assay [4], “inactive”; in assay [5] it was “inactive”. Also, the compound was called inactive in assay [6], in assay [7], in assay [8], in assay [9], in [10] and in [11]. Further, the compound was classed as inactive in assay [12], in [13], in assay [14], in [15], in assay [16] and in assay [17]. Also, the outcome in assay [18] is “inactive”; in the assay with TIMP1, TIMP1 (gene 7076) it was “inactive”.

Consider `CC1COC(Cn2cncn2)(c2ccc(Oc3ccc(Cl)cc3)cc2Cl)O1` (stereo not drawn), for which the AC50 in assay [1] was 12.4 µM (active); in [2], 12.6 µM (active); in [3] it was 30.8 µM (active); with MYC, MYC (gene 4609) it was 23.9 µM (active); in assay [4], 31.7 µM (active); in assay [5], 59.1 µM (active). For the same compound, the AC50 in assay [7] is 80.6 µM (active); in assay [8], 78.5 µM (active); in assay [9] it was 9.15 µM (active); in assay [12], 19.7 µM (active); in assay [13], 84.8 µM (active); in [15], 12.8 µM (active). Besides, the AC50 in [16] was 19.6 µM (active); in assay [17], 13.6 µM (active); in [18], 89.8 µM (active); with TIMP1, TIMP1 (gene 7076), 77 µM (active). In addition, the compound was called inactive in [10], in assay [11] and in assay [14].

Turning to `N#Cc1nn(-c2c(Cl)cc(C(F)(F)F)cc2Cl)c(N)c1S(=O)C(F)(F)F` (stereo not drawn), the half-maximal activity concentration (AC50) is 31.3 µM (active) in [1]; 59.2 µM (active) in [2]; 30.7 µM (active) in assay [3]; 35.1 µM (active) with MYC, MYC (gene 4609); 50.2 µM (active) in [4]; 23.6 µM (active) in [5]. Besides, the AC50 was 11.5 µM (active) in assay [7]; 19.6 µM (active) in assay [9]; 23.1 µM (active) in assay [10]; 81.6 µM (active) in assay [11]; 83 µM (active) in [12]; 36.2 µM (active) in assay [15]. Also, the AC50 is 50.2 µM (active) in [16]; 33.2 µM (active) in [17]; 66.7 µM (active) in the assay with TIMP1, TIMP1 (gene 7076). Besides, the result in [8], in [13], in [14] and in [18] was inactive.

The record behind these values is PubChem BioAssay (EPA / NIEHS).
